{
  "source": "the supplement of paper PMC8253809",
  "data": [
    {"tested_on": "SUDIPGVI (diffuse intrinsic pontine glioma line)", "experiment": "growth inhibition (% activity, log2 RLU normalised to DMSO / staurosporine); higher = more growth inhibition", "conditions": "33 µM", "how_it_was_run": "(§1)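 On Geltrex-coated 384-well plates, pHGG cell lines and H9-derived neural stem cells were grown with approved drugs pinned in at a single final concentration of about 33 μM, in triplicate, for 7 days at 37 °C, 5% CO2. Per-plate normalisation of log2-transformed CellTiter-Glo luminescence to % activity between solvent and positive control wells followed. Each growth-inhibition value is the median over the replicates.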", "units": {"growth inhibition": "%"}, "values": [
      {"smiles": "C/C=C(\\C)C(=O)N[C@@H](c1ccccc1)[C@@H](O)C(=O)O[C@H]1C[C@@]2(O)[C@@H](OC(=O)c3ccccc3)[C@@H]3[C@]4(OC(C)=O)CO[C@@H]4C[C@H](O)[C@@]3(C)C(=O)[C@H](OC(C)=O)C(=C1C)C2(C)C", "growth inhibition": 0.972},
      {"smiles": "CCOC(=O)c1cncn1[C@H](C)c1ccccc1", "growth inhibition": 2.48},
      {"smiles": "O=C(O[C@H]1C[C@H]2CC[C@@H](C1)[N+]21CCCC1)C(O)(c1ccccc1)c1ccccc1", "growth inhibition": -6.45},
      {"smiles": "NCCc1c[nH]c2ccc(O)cc12", "growth inhibition": -3.47},
      {"smiles": "CCC1(c2ccc(N)cc2)CCC(=O)NC1=O", "note": "(configuration not stated)", "growth inhibition": 0.634},
      {"smiles": "N.N.[Cl][Pt][Cl]", "growth inhibition": -1.15},
      {"smiles": "C[N+]1(C)[C@@H]2C[C@@H](OC(=O)[C@H](CO)c3ccccc3)C[C@H]1[C@@H]1O[C@@H]12", "growth inhibition": 0.639},
      {"smiles": "CN1C2CC(O)CC1C1OC12", "note": "(configuration not stated)", "growth inhibition": -0.226},
      {"smiles": "C=CC[C@]1(O)CC[C@H]2[C@@H]3CCC4=CC(=O)CCC4=C3C=C[C@@]21C", "growth inhibition": 1.88},
      {"smiles": "CCC(COC(=O)c1cc(OC)c(OC)c(OC)c1)(c1ccccc1)N(C)C", "note": "(configuration not stated)", "growth inhibition": -0.409},
      {"smiles": "CCCCCCCCCCCCCCCC[n+]1ccccc1", "growth inhibition": 62.8},
      {"smiles": "CC[C@@H](C(N)=O)N1CCCC1=O", "growth inhibition": -0.784},
      {"smiles": "Cc1cc(O)ccc1Cl", "growth inhibition": 0.283},
      {"smiles": "OC(c1ccccc1)(c1ccccc1)C1CCNCC1", "growth inhibition": 0.144},
      {"smiles": "Cc1cccc(C)c1NC1=NCCCS1", "growth inhibition": -4.55},
      {"smiles": "COc1ccc(C(=O)N2CCCC2=O)cc1", "growth inhibition": -5.15},
      {"smiles": "N[C@@H]1C[C@H]1c1ccccc1.N[C@H]1C[C@@H]1c1ccccc1", "growth inhibition": 3.88},
      {"smiles": "COC(=O)C1=CCCN(C)C1", "growth inhibition": 3.57},
      {"smiles": "C=CCN.ClCC1CO1", "note": "(configuration not stated)", "growth inhibition": 1.49},
      {"smiles": "O=P1(NCCCl)OCCCN1CCCl", "note": "(configuration not stated)", "growth inhibition": -7.65},
      {"smiles": "CN(C)C1C(=O)C(C(N)=O)=C(O)C2(O)C(=O)C3=C(O)c4c(O)cccc4C(C)(O)C3CC12", "note": "(configuration not stated)", "growth inhibition": -2.69}
    ]},
    {"tested_on": "SUDIPGXIII (diffuse intrinsic pontine glioma line)", "experiment": "growth inhibition (% activity, log2 RLU normalised to DMSO / staurosporine); higher = more growth inhibition", "conditions": "33 µM", "how_it_was_run": "as §1", "units": {"growth inhibition": "%"}, "values": [
      {"smiles": "C[N+](C)(C)CCCCCCCCCC[N+](C)(C)C", "growth inhibition": -1.36},
      {"smiles": "CN(C)C(=O)Oc1ccc[n+](C)c1", "growth inhibition": -0.0947},
      {"smiles": "CN1c2ccccc2C(NCCCCCCC(=O)O)c2ccc(Cl)cc2S1(=O)=O", "note": "(configuration not stated)", "growth inhibition": 0.605},
      {"smiles": "O=c1[nH]c2ccccc2n1CCCN1CCC(n2c(=O)[nH]c3cc(Cl)ccc32)CC1", "growth inhibition": -2.52},
      {"smiles": "C[N+]1(C)CCCC(OC(=O)C(O)(c2ccccc2)c2ccccc2)C1", "note": "(configuration not stated)", "growth inhibition": -1.44},
      {"smiles": "CNC1CC(N)C(O)C(OC2OC(CO)C(O)C3OC4(OC(C(N)CO)C(O)C(O)C4O)OC23)C1O", "note": "(configuration not stated)", "growth inhibition": -0.132},
      {"smiles": "CN1C(=O)CCS(=O)(=O)C1c1ccc(Cl)cc1", "note": "(configuration not stated)", "growth inhibition": -0.0547},
      {"smiles": "CN(C)C(=O)Oc1cccc([N+](C)(C)C)c1", "growth inhibition": 1.72},
      {"smiles": "CCC1=C[C@H]2CN3CCc4c([nH]c5ccccc45)[C@](C(=O)OC)(C2)[C@H]13", "growth inhibition": -2.44},
      {"smiles": "NCC(O)c1ccc(O)cc1", "note": "(configuration not stated)", "growth inhibition": -3},
      {"smiles": "CCCN1C[C@H](CSC)C[C@@H]2c3cccc4[nH]cc(c34)C[C@H]21", "growth inhibition": -3.14},
      {"smiles": "CN1C(=O)COc2c(C(=O)NC3CN4CCC3CC4)cc(Cl)cc21", "note": "(configuration not stated)", "growth inhibition": 1.12},
      {"smiles": "Cn1c(CCCC(=O)O)nc2cc(N(CCCl)CCCl)ccc21", "growth inhibition": -0.487},
      {"smiles": "CC(=O)OC12COC1CC(O)C1(C)C(=O)C(O)C3=C(C)C(O)CC(O)(C(OC(=O)c4ccccc4)C21)C3(C)C", "note": "(configuration not stated)", "growth inhibition": 3.01},
      {"smiles": "CC(=O)OC1CN2CCC1CC2", "note": "(configuration not stated)", "growth inhibition": 0.846},
      {"smiles": "CC[C@@]1(O)C(=O)OCc2c1cc1n(c2=O)Cc2cc3ccccc3nc2-1", "growth inhibition": 2.77},
      {"smiles": "C/C=C(\\C)C(=O)N[C@@H](c1ccccc1)[C@@H](O)C(=O)O[C@H]1C[C@@]2(O)[C@@H](OC(=O)c3ccccc3)[C@@H]3[C@]4(OC(C)=O)CO[C@@H]4C[C@H](O)[C@@]3(C)C(=O)[C@H](OC(C)=O)C(=C1C)C2(C)C", "growth inhibition": 4.19},
      {"smiles": "CCOC(=O)c1cncn1[C@H](C)c1ccccc1", "growth inhibition": 0.0732},
      {"smiles": "O=C(O[C@H]1C[C@H]2CC[C@@H](C1)[N+]21CCCC1)C(O)(c1ccccc1)c1ccccc1", "growth inhibition": -0.149},
      {"smiles": "NCCc1c[nH]c2ccc(O)cc12", "growth inhibition": 0.646},
      {"smiles": "CCC1(c2ccc(N)cc2)CCC(=O)NC1=O", "note": "(configuration not stated)", "growth inhibition": -0.67},
      {"smiles": "N.N.[Cl][Pt][Cl]", "growth inhibition": 1.82},
      {"smiles": "C[N+]1(C)[C@@H]2C[C@@H](OC(=O)[C@H](CO)c3ccccc3)C[C@H]1[C@@H]1O[C@@H]12", "growth inhibition": 0.798},
      {"smiles": "C=CC[C@]1(O)CC[C@H]2[C@@H]3CCC4=CC(=O)CCC4=C3C=C[C@@]21C", "growth inhibition": 2.31},
      {"smiles": "CCC(COC(=O)c1cc(OC)c(OC)c(OC)c1)(c1ccccc1)N(C)C", "note": "(configuration not stated)", "growth inhibition": -13.6},
      {"smiles": "CCCCCCCCCCCCCCCC[n+]1ccccc1", "growth inhibition": 72.8},
      {"smiles": "CC[C@@H](C(N)=O)N1CCCC1=O", "growth inhibition": 0.999},
      {"smiles": "Cc1cc(O)ccc1Cl", "growth inhibition": 0.848},
      {"smiles": "OC(c1ccccc1)(c1ccccc1)C1CCNCC1", "growth inhibition": 1.52},
      {"smiles": "Cc1cccc(C)c1NC1=NCCCS1", "growth inhibition": 0.0734},
      {"smiles": "COc1ccc(C(=O)N2CCCC2=O)cc1", "growth inhibition": -1.15},
      {"smiles": "N[C@@H]1C[C@H]1c1ccccc1.N[C@H]1C[C@@H]1c1ccccc1", "growth inhibition": 0.0986},
      {"smiles": "COC(=O)C1=CCCN(C)C1", "growth inhibition": 1.1},
      {"smiles": "C=CCN.ClCC1CO1", "note": "(configuration not stated)", "growth inhibition": 0.672},
      {"smiles": "O=P1(NCCCl)OCCCN1CCCl", "note": "(configuration not stated)", "growth inhibition": -1.43},
      {"smiles": "CN(C)C1C(=O)C(C(N)=O)=C(O)C2(O)C(=O)C3=C(O)c4c(O)cccc4C(C)(O)C3CC12", "note": "(configuration not stated)", "growth inhibition": -1.63}
    ]}
  ]
}
